Laboratory results published in PubChem BioAssay (NCI).
Where “and” joins values, the source holds several entries; their conditions need not be identical. Equal values may be shown once. The panel holds about 83,000 compounds, 20% with a hit somewhere; the sample as a whole holds those more often.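 Note: values are percent growth. 100 is the growth of untreated cells, values between 100 and 0 indicate rising inhibition; between -100 and 0 indicates cell death.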 Calls of active or inactive are those of the source. The calls were made as follows: active = growth percent below 10; inactive = the rest.

Each molecule was assayed on HL-60(TB) leukemia (assay: NCI-60 one-dose screen, 48 h (100 = growth as untreated, 0 = no growth, -100 = all killed)). Conditions: 10 µM unless noted.

Structure (SMILES)	growth
C#C[C@]1(O)CC[C@H]2[C@@H]3CC=C4c5sc(-c6ccc(O)c(O)c6)nc5CC[C@]4(C)[C@H]3CC[C@@]21C	-54.1% (active)
C#C[C@]1(O)CC[C@H]2[C@@H]3CC=C4c5sc(Nc6ccc(C(F)(F)F)cn6)nc5CC[C@]4(C)[C@H]3CC[C@@]21C	1.27% (active)
O=C(N/N=C/c1ccc(-c2ccc(O)cc2)s1)c1[nH]c2ccc(Br)cc2c1-c1ccccc1	-12.4% (active)
CN1C(=O)/C(=C/c2ccc3ncsc3c2)NC1=NC12CC3CC(CC(O)(C3)C1)C2	-16.6% (active)
CC1=N/C(=C\c2ccc(N(C)C)cc2)C(=O)N1CCc1ccc(S(N)(=O)=O)cc1	102% (inactive)
O=C(NN1C(=O)/C(=C/C=C/c2ccc([N+](=O)[O-])o2)SC1=S)c1ccc(O)cc1	-41.8% (active)
CC1=C(C(=O)OC(C)C)C(c2ccc(O)cc2)NC(=S)N1 (stereo not given)	88.1% (inactive)
O=C(Nc1ccc(I)cc1)Nc1nc2ccc([N+](=O)[O-])cc2s1	-37.3% (active)
O=C(Cn1c(-c2ccccc2)nc2ccccc21)N=Nc1c(O)[nH]c2ccc(Br)cc12	42.4% (inactive)
COc1ccc2[nH]c(O)c(N=Nc3nc(-c4ccccc4)cs3)c2c1	71.6% (inactive)
CSc1ccc(NC(=O)c2ccc3nnn(/C(C#N)=C/c4ccccn4)c3c2)cc1	2.93% (active)
CN(C)CCn1c2ccccc2c2nc3cc(C(F)(F)F)ccc3nc21	24.7% (inactive)
Cn1nc(C(F)(F)F)cc1-c1cc(Cl)c(COc2ccc(Cl)cc2)c(-c2ccc(Cl)c(C(F)(F)F)c2)c1O	-22.5% (active)
O=C(CCl)Nc1ccc(C(=O)/C=C/c2cc3ccccc3nc2Cl)cc1	-17.4% (active) and 30.5% (inactive)
Cn1cc(-c2nc(N)nnc2-c2c[nH]c3ccc(F)cc23)c2cccnc21	37.2% (inactive)
CC1(c2ccccc2)NC(=O)N(CC(=O)Nc2ccc(C(=O)/C=C/C=C/c3ccccc3)cc2)C1=O (stereo not given)	36.8% (inactive)
CC1CCCCN1CCCNC(=O)N/C(N)=N/c1nc2ccccc2s1 (stereo not given)	19.5% (inactive)
O=C1Nc2ccccc2/C1=C\c1ccc(OCC(=O)c2ccc(Br)cc2)cc1	40.4% (inactive)

Structure (SMILES)	growth
C#CCN(C)CCCOc1ccc(N(C)C(=O)c2cc(C(C)C)c(O)cc2O)cc1Cl	-40.7% (active)
COc1cc(/C=C/C(=O)c2nnn(-c3ccc(Cl)cc3)c2C)cc(OC)c1OC	-5.43% (active)
Clc1ccc(/C=N/Nc2ncnc3sc4c(c23)CCN(Cc2ccccc2)C4)cc1	-8.28% (active)
CC(C)(C)OC(=O)/C=C/c1cccc2c1C(=O)NC(C)(c1cc3cc(Cl)ccc3oc1=O)N2 (stereo not given)	-6.16% (active)
COc1ccc(NC(=O)Cn2c(/C=C/c3ccc(N(C)C)cc3)nc3ccccc3c2=O)cc1	82.2% (inactive)
C/C(=N\Nc1ccc(S(N)(=O)=O)cc1)c1cnn(-c2cc(=O)[nH]c3ccc(Br)cc23)c1C	84.7% (inactive)
COc1cc(CNC(=O)/C=C/c2ccc3c(c2)OCO3)ccc1OCc1cn(-c2cccc(C(F)(F)F)c2)nn1	69.7% (inactive)
O=C(COc1ccc(NC(=O)Nc2ccc(Cl)c(Cl)c2)cc1)N=Nc1c(O)[nH]c2ccc(Br)cc12	-27.2% (active)
O=C(Nc1ccc(OCc2ccc(F)cc2)cc1)Nc1ccc(Cl)c(C(F)(F)F)c1	-3.24% (active)
O=C(c1ccc(Cl)cc1)C1[C@H](c2ccccc2Cl)[C@@H](c2ccccc2)NC12C(=O)Nc1ccc(Cl)cc12 (stereo not given in full)	-39.9% (active)
CCCSc1nc(Nc2ccc(S(N)(=O)=O)cc2)c(C#N)c(-c2ccc(Cl)cc2)n1	46.3% (inactive)
O=C1Nc2cc(-c3ccc(NC(=O)c4cccs4)cc3)ccc2/C1=C/c1ccc[nH]1	90.9% (inactive)
COc1c(B(O)O)cccc1-c1nc2ccc3cn[nH]c3c2c2c1CCCC2	47.6% (inactive)
Cc1nc(Nc2nc(C)c3ccc(OCCN4CCOCC4)cc3n2)[nH]c(=O)c1C	2.88% (active)
N/C(=N\c1nc2ccccc2s1)NC(=O)Nc1ccccc1F	-5.29% (active)
O=C(CSc1nnc(-c2c[nH]c3ccccc23)n1-c1ccccc1)c1ccc(Br)cc1	44.5% (inactive)
N#Cc1ccc(-c2nn(-c3ccc(C(=O)O)cc3)cc2CNc2ccc(Cl)cc2)cc1	87.8% (inactive)
